For orientation: AC50 means the concentration giving half of the maximal activity seen.

The text below walks through data of PubChem BioAssay (EPA / NIEHS).

Results filed as inconclusive are left out. Active and inactive are the calls of the source. Rule for the calls, unless noted: active = hit-call score of the fitted dose curve at least 0.9, where 1 is the maximum; inconclusive = response in the unintended direction; inactive = score below 0.9.

Sequence of Nuclear receptor subfamily 4 group A member 2 (Homo sapiens) (P43354 whole entry, looked up, the tested form may be a part): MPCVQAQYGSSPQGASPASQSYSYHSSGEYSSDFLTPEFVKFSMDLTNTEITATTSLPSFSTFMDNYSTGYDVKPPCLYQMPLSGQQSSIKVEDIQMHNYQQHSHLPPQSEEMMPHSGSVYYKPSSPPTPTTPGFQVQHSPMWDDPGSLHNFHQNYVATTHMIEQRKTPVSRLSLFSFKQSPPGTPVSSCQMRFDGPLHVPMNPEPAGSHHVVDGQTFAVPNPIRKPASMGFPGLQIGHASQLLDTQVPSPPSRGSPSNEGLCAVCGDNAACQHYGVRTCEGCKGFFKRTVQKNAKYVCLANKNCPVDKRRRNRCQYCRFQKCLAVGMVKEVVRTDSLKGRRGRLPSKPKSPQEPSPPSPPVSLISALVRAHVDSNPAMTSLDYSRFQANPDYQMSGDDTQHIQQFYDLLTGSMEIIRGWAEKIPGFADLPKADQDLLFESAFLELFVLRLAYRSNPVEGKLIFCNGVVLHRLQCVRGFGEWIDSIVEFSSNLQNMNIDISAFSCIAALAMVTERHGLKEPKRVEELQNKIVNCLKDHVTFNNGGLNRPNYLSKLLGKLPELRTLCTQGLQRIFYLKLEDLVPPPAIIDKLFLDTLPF

Tested on in the first assay: not listed separately
Description: ATG_M_06_TRANS: Attagene TRANS-FACTORIAL HepG2 Assay for M06 Transcription Factor (Internal Marker) (AID 2282983).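 Note: reporter transcript level by RT-PCR then capillary electrophoresis fluorescence.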 Particulars: HepG2 Attagene TRANS M06 internal marker reporter. A digest of the protocol: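 Background-control reporter readout: after 24 h chemical exposure of transiently transfected HepG2 (GAL4-UAS reporter units), mRNA quantified by RT-PCR with fluorescent labeling and capillary electrophoresis. Gain-of-signal fitting against DMSO baseline.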
On to `CNC(=O)N(C)c1nnc(C(C)(C)C)s1`, for which the call was inactive.

On to `O=P(O)(O)CCCl`, for which the compound was classed as inactive.

Consider `CCN(CC)C(=O)C(C)Oc1cccc2ccccc12` (centres undefined), for which the call was inactive.

Regarding `Clc1cccc(C(Cl)(Cl)Cl)n1`, the compound was classed as inactive.

On to `OC(c1ccc(Cl)cc1)(c1ccc(Cl)cc1)C(Cl)(Cl)Cl`, for which the result was inactive.

On to `COc1ccc(-c2ccccc2)cc1NNC(=O)OC(C)C`, for which the call was inactive.

Regarding `CCNP(=S)(OC)O/C(C)=C/C(=O)OC(C)C` (centres undefined), the result was inactive.

For `COC(=O)c1c(C(F)F)nc(C(F)(F)F)c(C2=NCCS2)c1CC(C)C`, the call was inactive.

As to `COC(=O)NS(=O)(=O)c1ccc(N)cc1`, the call was inactive.

As to `COP(=O)(OC)O/C(C)=C/C(=O)N(C)C`, the compound was classed as inactive.

For the compound `Cc1ccc(N=CN(C)C=Nc2ccc(C)cc2C)c(C)c1`, the compound was classed as inactive.

As to `COCC(C)N(C(=O)CCl)c1c(C)csc1C` (centres undefined), the call was inactive.

For the compound `CCOC(=O)C(C)OC(=O)c1cc(Oc2ccc(C(F)(F)F)cc2Cl)ccc1[N+](=O)[O-]` (centres undefined), the compound was classed as inactive.

For the compound `CC1(C)C(C(=O)OC(C#N)c2cccc(Oc3ccccc3)c2)C1(C)C` (centres undefined), the call was inactive.

In the case of `Nc1c(Cl)c(F)nc(OCC(=O)O)c1Cl`, the call was inactive.

Take `CCCCC(O)(Cn1cncn1)c1ccc(Cl)cc1Cl` (centres undefined): the result was inactive.

Take `CN/C(=N\[N+](=O)[O-])NCc1cnc(Cl)s1`: the compound was called inactive.

Regarding `CN=C=S`, the outcome was inactive.

Consider `CC(C)Nc1nc(Cl)nc(NC(C)C)n1`, for which the compound was called inactive.

Tested on in the next assay: not listed separately
In words: ATG_M_32_TRANS: Attagene TRANS-FACTORIAL HepG2 Assay for M32 Transcription Factor (Internal Marker) (AID 2282984).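 Note: transcript level of a background control reporter unit measured by RT-PCR and capillary electrophoresis.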 As to conditions: HepG2 Attagene TRANS M32 internal marker reporter. The method, boiled down: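 Fluorescence-detected mRNA induction, HepG2 liver cells, 24 h after dosing. Multiple GAL4-UAS reporter units introduced by transient transfection; background-control endpoint analysed for gain of signal against DMSO.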
As to `CNC(=O)N(C)c1nnc(C(C)(C)C)s1`, the result was inactive.

On to `O=P(O)(O)CCCl`, for which the call was inactive.

Consider `CCN(CC)C(=O)C(C)Oc1cccc2ccccc12` (centres undefined), for which the outcome was inactive.

For the compound `Clc1cccc(C(Cl)(Cl)Cl)n1`, the compound was called inactive.

For `Nc1cnn(-c2ccccc2)c(=O)c1Cl`, the result was inactive.

For the compound `Cn1c(-c2ccccc2)cc(-c2ccccc2)[n+]1C`, the compound was classed as inactive.

On to `CC1(C)CON(Cc2ccccc2Cl)C1=O`, for which the outcome was inactive.

Regarding `COC(=O)N(C(=O)N1CO[C@@]2(C(=O)OC)Cc3cc(Cl)ccc3C2=N1)c1ccc(OC(F)(F)F)cc1`, the call was inactive.

Consider `COC(=O)c1c(C(F)F)nc(C(F)(F)F)c(C2=NCCS2)c1CC(C)C`, for which the compound was classed as inactive.

As to `CCOc1cc(C(C)(C)C)ccc1C1COC(c2c(F)cccc2F)=N1` (centres undefined), the compound was classed as inactive.

As to `CCSC(=O)N1CCCCCC1`, the compound was called inactive.

On to `COCC(C)N(C(=O)CCl)c1c(C)csc1C` (centres undefined), for which the result was inactive.

`N#Cc1c(Cl)cccc1Cl`: the call was inactive.

As for `CC1(C)C(C(=O)OC(C#N)c2cccc(Oc3ccccc3)c2)C1(C)C` (centres undefined), the compound was called inactive.

As to `CN/C(=N\[N+](=O)[O-])NCc1cnc(Cl)s1`, the result was inactive.

For `CN=C=S`, the result was inactive.

Take `CC(C)Nc1nc(Cl)nc(NC(C)C)n1`: the outcome was inactive.

As to `O=C1C2CC=CCC2C(=O)N1SC(Cl)(Cl)Cl` (centres undefined), the compound was classed as inactive.

Turning to `CCN(CC)c1nc(C)cc(OP(=S)(OC)OC)n1`, the result was inactive.

For another assay, the target named is Nuclear receptor subfamily 4 group A member 2 (Homo sapiens) (UniProt P43354). Description: ATG_NURR1_TRANS: Attagene TRANS-FACTORIAL HepG2 Assay for human Nuclear Receptor Related Protein 1 (NURR1) (AID 2282985). As to conditions: HepG2 Attagene TRANS reporter, mRNA readout. A digest of the protocol:
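Chimeric NR-Gal4 proteins were expressed in human HepG2 cells bearing GAL4-UAS reporter units, and induced reporter mRNA was quantified 24 h post-dosing by RT-PCR and capillary electrophoresis.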
Turning to `CCNC(=O)NC(=O)C(C#N)=NOC`, the compound was classed as inactive.

Consider `CNC(=O)N(C)c1nnc(C(C)(C)C)s1`, for which the result was inactive.

On to `O=P(O)(O)CCCl`, for which the call was inactive.

Turning to `CCN(CC)C(=O)C(C)Oc1cccc2ccccc12` (centres undefined), the call was inactive.

`COC(=O)N(C(=O)N1CO[C@@]2(C(=O)OC)Cc3cc(Cl)ccc3C2=N1)c1ccc(OC(F)(F)F)cc1`: the outcome was inactive.

For `COc1ccc(-c2ccccc2)cc1NNC(=O)OC(C)C`, the compound was classed as inactive.

Regarding `CCNP(=S)(OC)O/C(C)=C/C(=O)OC(C)C` (centres undefined), the outcome was inactive.

In the case of `COC(=O)c1c(C(F)F)nc(C(F)(F)F)c(C2=NCCS2)c1CC(C)C`, the call was inactive.

Take `COP(=O)(OC)O/C(C)=C/C(=O)N(C)C`: the outcome was inactive.

For `CCSC(=O)N1CCCCCC1`, the call was inactive.

As for `COCC(C)N(C(=O)CCl)c1c(C)csc1C` (centres undefined), the compound was classed as inactive.

Consider `CNC(=O)Oc1cccc2ccccc12`, for which the call was inactive.

Take `CC1(C)C(C(=O)OC(C#N)c2cccc(Oc3ccccc3)c2)C1(C)C` (centres undefined): the call was inactive.

On to `Nc1c(Cl)c(F)nc(OCC(=O)O)c1Cl`, for which the result was inactive.

For `CCCCC(O)(Cn1cncn1)c1ccc(Cl)cc1Cl` (centres undefined), the compound was classed as inactive.

Turning to `CCC(C)n1c(=O)[nH]c(C)c(Br)c1=O` (centres undefined), the compound was called inactive.

Regarding `Clc1nc(Cl)nc(Nc2ccccc2Cl)n1`, the compound was classed as inactive.

`CC(C)Nc1nc(Cl)nc(NC(C)C)n1`: the outcome was inactive.

Turning to `CCN(CC)c1nc(C)cc(OP(=S)(OC)OC)n1`, the AC50 is 62.9 µM (active).

The target in a further assay is Transcriptional activator Myb (Homo sapiens) (UniProt P10242). Description: ATG_Myb_CIS: Attagene CIS-FACTORIAL HepG2 Assay for human Myeloblastosis (Myb) Proto-Oncogene Transcription Factor (AID 2282986; active = hit-call score of the fitted dose curve at least 0.9, where 1 is the maximum; inactive = score below 0.9). Particulars: HepG2 Attagene CIS-FACTORIAL Myb reporter transcription; actives raise or lower the signal. The method, boiled down: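 Reporter mRNA is quantified by RT-PCR and capillary electrophoresis 24 h after dosing HepG2 cells transfected with cis-regulated reporter units, which track endogenous transcription factor activity. Gain and loss of signal are fitted versus DMSO baseline.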
Sequence of Transcriptional activator Myb (Homo sapiens) (P10242 whole entry, looked up): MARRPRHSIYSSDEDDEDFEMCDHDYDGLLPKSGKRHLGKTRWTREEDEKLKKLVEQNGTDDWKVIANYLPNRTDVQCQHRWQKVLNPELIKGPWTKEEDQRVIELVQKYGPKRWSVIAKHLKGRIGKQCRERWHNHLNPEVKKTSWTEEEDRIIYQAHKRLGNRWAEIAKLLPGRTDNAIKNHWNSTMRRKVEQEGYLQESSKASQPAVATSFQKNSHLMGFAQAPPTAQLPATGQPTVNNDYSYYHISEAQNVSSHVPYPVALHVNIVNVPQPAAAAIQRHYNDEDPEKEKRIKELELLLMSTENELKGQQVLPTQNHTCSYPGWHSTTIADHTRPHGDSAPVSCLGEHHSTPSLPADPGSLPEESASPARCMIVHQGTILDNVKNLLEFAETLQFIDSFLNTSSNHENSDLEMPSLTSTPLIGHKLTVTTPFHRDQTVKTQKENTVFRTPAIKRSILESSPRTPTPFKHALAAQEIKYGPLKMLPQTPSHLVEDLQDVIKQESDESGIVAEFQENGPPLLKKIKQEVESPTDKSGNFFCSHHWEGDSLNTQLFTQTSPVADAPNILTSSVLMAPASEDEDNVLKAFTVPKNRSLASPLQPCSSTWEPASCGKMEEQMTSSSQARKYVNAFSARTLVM
For the compound `CNC(=O)N(C)c1nnc(C(C)(C)C)s1`, the compound was called inactive.

As for `Clc1cccc(C(Cl)(Cl)Cl)n1`, the result was inactive.

As to `Cn1c(-c2ccccc2)cc(-c2ccccc2)[n+]1C`, the outcome was inactive.

With `OC(c1ccc(Cl)cc1)(c1ccc(Cl)cc1)C(Cl)(Cl)Cl`, the call was inactive.

As to `CCNP(=S)(OC)O/C(C)=C/C(=O)OC(C)C` (centres undefined), the compound was classed as inactive.

Turning to `COC(=O)c1c(C(F)F)nc(C(F)(F)F)c(C2=NCCS2)c1CC(C)C`, the call was inactive.

For `COP(=O)(OC)O/C(C)=C/C(=O)N(C)C`, the compound was called inactive.

On to `COCC(C)N(C(=O)CCl)c1c(C)csc1C` (centres undefined), for which the compound was called inactive.

In the case of `Cc1cnc(C2=NC(C)(C(C)C)C(=O)N2)c(C(=O)O)c1` (centres undefined), the compound was called inactive.

For the compound `N#Cc1c(Cl)cccc1Cl`, the call was inactive.

Take `O=C(O)c1c(Cl)ccc2cc(Cl)cnc12`: the call was inactive.

Consider `Nc1c(Cl)c(F)nc(OCC(=O)O)c1Cl`, for which the result was inactive.

On to `CCC(C)n1c(=O)[nH]c(C)c(Br)c1=O` (centres undefined), for which the result was inactive.

Regarding `CN/C(=N\[N+](=O)[O-])NCc1cnc(Cl)s1`, the result was inactive.

In the case of `Clc1nc(Cl)nc(Nc2ccccc2Cl)n1`, the compound was classed as inactive.

Take `CN=C=S`: the compound was classed as inactive.

Consider `CCN(CC)c1nc(C)cc(OP(=S)(OC)OC)n1`, for which the compound was called inactive.
